According to PubChem BioAssay (Tox21):
Results filed as inconclusive are left out. Values without a mark were called inactive. Active and inactive are the calls of the source.

target: Glucocorticoid receptor (Homo sapiens) (UniProt P04150); assay: qHTS assay to identify small molecule agonists of the glucocorticoid receptor (GR) signaling pathway (AID 720691; active means well fitted activation curve with a large enough effect in the signal ratio in the repeat runs, not every such curve was filed as active; the % refers to the signal ratio; further: potency means the concentration at half of the fitted maximal effect); details: GR-bla HeLa, beta-lactamase reporter ratio, 18 h; series mostly up to 62.4 µM; activation: at the top concentration
How it was run: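 Steps: seed GR-bla HeLa cells, incubate 4 h at 37 C/5% CO2; pin-transfer DMSO-dissolved compounds; incubate 18 h at 37 C; add LiveBLAzer B/G FRET substrate; after 2 h at room temperature, measure fluorescence.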
On the % scale 0 is the no-effect control and ±100 the full control effect.

Chain of Glucocorticoid receptor (Homo sapiens) (P04150 whole entry, looked up): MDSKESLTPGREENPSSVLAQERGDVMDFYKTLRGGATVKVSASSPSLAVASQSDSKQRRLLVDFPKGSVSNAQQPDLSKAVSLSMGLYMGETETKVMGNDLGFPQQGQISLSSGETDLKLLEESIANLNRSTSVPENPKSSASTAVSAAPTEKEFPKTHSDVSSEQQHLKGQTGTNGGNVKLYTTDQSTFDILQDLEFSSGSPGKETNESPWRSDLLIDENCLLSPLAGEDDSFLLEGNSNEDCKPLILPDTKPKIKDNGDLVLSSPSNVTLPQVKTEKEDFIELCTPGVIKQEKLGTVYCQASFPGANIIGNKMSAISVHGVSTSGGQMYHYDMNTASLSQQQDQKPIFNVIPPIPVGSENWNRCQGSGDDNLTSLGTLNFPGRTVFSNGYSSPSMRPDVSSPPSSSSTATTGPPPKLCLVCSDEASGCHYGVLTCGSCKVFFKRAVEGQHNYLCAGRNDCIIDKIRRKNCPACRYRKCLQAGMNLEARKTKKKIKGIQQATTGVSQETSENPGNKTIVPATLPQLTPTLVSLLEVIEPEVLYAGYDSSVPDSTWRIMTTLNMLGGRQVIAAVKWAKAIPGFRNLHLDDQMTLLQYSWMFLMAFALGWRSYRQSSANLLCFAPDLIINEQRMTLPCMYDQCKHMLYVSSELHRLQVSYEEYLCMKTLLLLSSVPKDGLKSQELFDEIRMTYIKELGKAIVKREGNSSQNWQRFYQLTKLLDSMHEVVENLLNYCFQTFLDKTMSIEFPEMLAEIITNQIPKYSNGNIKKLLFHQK

| Compound | activation | Potency |
| --- | --- | --- |
| C/C=C/C=C/CCCCCCCO | 3.77% | – |
| Cc1cc(OI)c(C(C)C)cc1-c1cc(C(C)C)c(OI)cc1C | 0.909% | – |
| CCCCN(CCCC)CCCOC(=O)c1ccc(N)cc1 | 0.362% [at 29.2 µM] | – |
| CC(C)(C)CC(C)(C)c1ccc(OCCO)cc1 | – | inactive |
| CC(C)(C)C(=O)O | -1.83% [at 79.2 µM] | – |
| C[N+]1(C)CCC(=C(c2ccccc2)c2ccccc2)CC1 | 1.26% [at 29.2 µM] | – |
| CO[C@H]1C=CO[C@@]2(C)Oc3c(C)c(O)c4c(O)c(c5c(c4c3C2=O)=NC2(CCN(CC(C)C)CC2)N=5)NC(=O)/C(C)=C\C=C/[C@H](C)[C@H](O)[C@@H](C)[C@@H](O)[C@@H](C)[C@H](OC(C)=O)[C@@H]1C | – | inactive |
| CCC(C)=O | 0.346% | – |
| CN1CCN(CCCN2c3ccccc3Sc3ccc(S(=O)(=O)N(C)C)cc32)CC1 | -2.33% [at 29.2 µM] | – |
| CCCCCC=CCC=CCCCCCCCC(=O)OCC | 1.22% | – |
| Cc1cc(O)c(C(C)C)cc1Cl | – | inactive |
| CCOC(=O)[C@@H](C)Oc1ccc(Oc2nc3ccc(Cl)cc3o2)cc1 | -3.02% | – |
| CC(=O)[C@H]1CC[C@H]2[C@@H]3C[C@H](C)C4=CC(=O)CC[C@]4(C)[C@H]3[C@@H](O)C[C@]12C | – | 32.3 nM (active) |
| CCC(C(=O)OCCN(CC)CC)c1ccccc1 (stereo not drawn) | 1.92% | – |
| CC1CC(=O)NN=C1c1ccc(NCC(C)(C)NCC(O)COc2cc(Cl)ccc2C#N)cc1 (stereo not drawn) | -2.54% | – |
| CC[C@@H]([C@H](C)O)n1ncn(-c2ccc(N3CCN(c4ccc(OC[C@@H]5CO[C@@](Cn6cncn6)(c6ccc(F)cc6F)C5)cc4)CC3)cc2)c1=O | -9.1% | – |
| CCn1nc(C)c2c1C(=O)NCC(c1ccc(O)cc1)=N2 | -12.5% | – |
| N#C/C(=C1\SCC(c2ccccc2Cl)S1)n1ccnc1 (stereo not drawn) | 8.01% | – |
| CC(C)OCC1CO1 (stereo not drawn) | 3.62% | – |
| CCCCCCCCCCCC[N+](C)(C)CC(=O)[O-] | -8.73% | – |
| O=C(Nc1ccc([N+](=O)[O-])cc1)Nc1ccc([N+](=O)[O-])cc1 | 2.37% | – |

target: Glucocorticoid receptor (Homo sapiens) (UniProt P04150); assay: qHTS assay to identify small molecule antagonists of the glucocorticoid receptor (GR) signaling pathway (AID 720692; active means well fitted inhibition curve with a large enough effect in the signal ratio in the repeat runs, not every such curve was filed as active; the % refers to the signal ratio); details: GR-bla HeLa, beta-lactamase FRET ratio, dexamethasone-stimulated, 18 h; series mostly up to 58.5 µM; activity change, negative = inhibition: at the top concentration
How it was run: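 Antagonism was scored as loss of dexamethasone-driven (5 nM final) reporter signal in HeLa cells bearing a glucocorticoid response element–beta-lactamase construct, after 18 h compound exposure at 37 C and 2 h FRET substrate loading.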

| Compound | activity change, negative = inhibition |
| --- | --- |
| CCCCN(CCCC)CCCOC(=O)c1ccc(N)cc1 | -0.458% [at 27 µM] |
| C[N+]1(C)CCC(=C(c2ccccc2)c2ccccc2)CC1 | -2.65% [at 27 µM] |
| CNCCCC1c2ccccc2C=Cc2ccccc21 | 22.5% [at 27 µM] |
| CCC(C(=O)OCCN(CC)CC)c1ccccc1 (stereo not drawn) | 8.34% |
| CCOC(=O)c1ccccc1C | 0.34% |
| CC1CC(=O)NN=C1c1ccc(NCC(C)(C)NCC(O)COc2cc(Cl)ccc2C#N)cc1 (stereo not drawn) | -4.22% |
| O=S(=O)(c1ccccc1)c1ccc(Cl)cc1 | -16.7% |
